# Data published in paper PMC4336329 (PLoS ONE, 2015).
# Hit rate of the full screen: of about 310,000 compounds, about 14,000 (4.5%) showed an effect of 50% or more. The effect is printed as a negative number. Shown is part of a subset that was picked to be rich in strong results.
# Target: human ether-à-go-go-related gene (hERG) potassium channel (human, UniProt Q12809)
# Assay: primary screen, population patch clamp on CHO cells stably expressing hERG; higher = less effect of the substance
# 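Also: peak tail current of the secondary pulse compared with the same well before compound.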
# Chain of human ether-à-go-go-related gene (hERG) potassium channel (Q12809 whole entry, looked up): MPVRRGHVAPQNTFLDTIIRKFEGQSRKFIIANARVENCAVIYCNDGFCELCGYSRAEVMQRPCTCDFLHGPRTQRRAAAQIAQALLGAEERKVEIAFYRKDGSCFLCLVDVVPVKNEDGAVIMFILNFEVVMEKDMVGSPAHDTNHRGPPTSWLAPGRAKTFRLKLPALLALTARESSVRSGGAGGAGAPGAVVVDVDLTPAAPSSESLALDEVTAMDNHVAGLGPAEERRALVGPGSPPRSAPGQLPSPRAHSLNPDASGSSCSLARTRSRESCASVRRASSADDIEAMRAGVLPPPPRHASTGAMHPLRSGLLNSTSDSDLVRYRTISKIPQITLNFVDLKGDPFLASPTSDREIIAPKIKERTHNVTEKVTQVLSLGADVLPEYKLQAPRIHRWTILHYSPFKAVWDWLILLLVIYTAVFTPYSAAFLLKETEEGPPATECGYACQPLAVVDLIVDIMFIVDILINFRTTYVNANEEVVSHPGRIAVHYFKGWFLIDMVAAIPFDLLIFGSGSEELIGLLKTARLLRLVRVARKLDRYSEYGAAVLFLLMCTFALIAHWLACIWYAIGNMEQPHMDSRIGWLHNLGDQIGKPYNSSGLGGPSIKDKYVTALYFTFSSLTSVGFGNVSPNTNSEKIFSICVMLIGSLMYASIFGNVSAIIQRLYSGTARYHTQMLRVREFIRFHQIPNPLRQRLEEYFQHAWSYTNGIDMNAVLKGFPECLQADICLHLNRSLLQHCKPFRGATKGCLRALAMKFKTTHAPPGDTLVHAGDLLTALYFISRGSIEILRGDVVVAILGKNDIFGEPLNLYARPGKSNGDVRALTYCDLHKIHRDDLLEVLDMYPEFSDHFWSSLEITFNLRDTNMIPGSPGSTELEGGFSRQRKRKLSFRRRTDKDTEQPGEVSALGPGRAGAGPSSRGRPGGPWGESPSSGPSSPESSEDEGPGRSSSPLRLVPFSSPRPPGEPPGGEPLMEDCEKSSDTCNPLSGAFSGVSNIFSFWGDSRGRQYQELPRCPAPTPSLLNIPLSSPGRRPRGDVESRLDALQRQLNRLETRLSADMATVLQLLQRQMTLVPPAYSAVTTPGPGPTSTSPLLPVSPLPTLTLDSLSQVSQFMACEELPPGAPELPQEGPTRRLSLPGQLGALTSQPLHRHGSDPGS
row,SMILES,"hERG current change (%, negative = inhibition) at 10uM"
1,COc1ccccc1N1CCN(C(=O)CSc2ncccc2-c2nc3ccccc3[nH]2)CC1,-23.7%
2,CCCCN(CCCNC(=O)c1ccc2nc(N3CCOCC3)sc2c1)Cc1ccccc1,-62%
3,COc1ccc(C)cc1NC(=O)CSCc1ccccc1C,-4%
4,COc1ccc(C(CNC(=O)CCNC(=O)c2ccccc2OC)N2CCCC2)cc1 (centres unmarked),-14.1%
5,Cc1ccc2[nH]c(=O)c(CN(CCO)C(=O)N(C)C)cc2c1,5.5%
6,Cc1ccc(N2C(=O)CC(NCc3ccc4c(c3)OCO4)C2=O)cc1Cl (centres unmarked),-54.8%
7,CCCCN(C)CCNC(=O)c1cc2cc3ccc(OC)cc3nc2o1,-43%
8,COc1ccc(S(=O)(=O)NCC(=O)N(CC(=O)NCc2ccccc2)Cc2ccco2)cc1,-17%
9,CCC1CCC(N2CCN(c3cccc(OC)c3)CC2)CC1 (centres unmarked),-33.7%
10,COC(=O)c1sccc1NC(=O)c1cc(C)on1,4.01%
11,COc1ccc(NC(=O)C2CCCCN2N)cc1OCC(C)C.O=C(O)C(=O)O (centres unmarked),-5.25%
12,COc1ccc(OCC(=O)Nc2ccc(S(=O)(=O)N3CCCCC3)cc2)cc1,-20.2%
13,Cc1ccc(S(=O)(=O)N2CCN(C(=O)CCC(=O)NCc3cccc(C(F)(F)F)c3)CC2)cc1,-54.2%
14,COc1ccc2nc(NC(=O)CS(=O)(=O)Cc3ccccc3)sc2c1,23.2%
15,COc1ccc2cc3cc(C(=O)N4CCN(c5ccccc5)CC4)oc3nc2c1,13.2%
16,CC(=O)Nc1c(-c2ccccc2)nc2ccc(Cl)cn12,5.29%
17,CCCCCC(=O)N1CCN(CCN=CC2=C(O)CC(c3ccc(OC)cc3)CC2=O)CC1 (centres unmarked),-74.1%
18,COc1cccc(NC(=O)c2ccc[n+](C)c2)c1.[I-],18.2%
19,Cc1cc(-c2ccccc2)nc(N(C)NC(=O)c2ccc(Cl)cc2)c1S(C)(=O)=O,0.236%
20,COc1cc(C(=O)N2CCC(n3c(C)nc4cc(F)ccc43)CC2)cc(OC)c1OC,-8.07%
21,Cl.O=C(CNCC1CCCCC1)Nc1ccc(OC(F)(F)F)cc1,-62.4%
22,COc1ccc(CC(=O)NCc2nnc(SCc3ccc(C)cc3)n2C)cc1,5.49%
23,COc1cccc2sc(N(CCCN(C)C)C(=O)C(c3ccccc3)c3ccccc3)nc12.Cl,-72.7%

row,SMILES,"hERG current change (%, negative = inhibition) at 10uM"
1,O=C(C1CCCN(S(=O)(=O)c2ccc(Cl)cc2)C1)N1CCCC1 (centres unmarked),-19%
2,Cc1ccc(NC(=O)Cn2c(CCC(=O)O)ccc2-c2cccs2)cc1Cl,-75.3%
3,COc1ccccc1CNS(=O)(=O)c1ccc2c(c1)NC(=O)CS2,-1.59%
4,COC(=O)C1=C(C)OC(N)=C(C#N)C1c1cc(C)sc1C (centres unmarked),-0.682%
5,CCCCn1c(C)cc(/C=C(\C#N)C(=O)O)c1C,-80%
6,COc1ccc(CNC(=O)c2ccc(-c3ccccc3)cc2)cc1OC,0.777%
7,Cc1cc(C(=O)CN2CCCC2)c(C)n1-c1ccc(Cl)cc1,7.43%
8,COc1cccc(CNC(=O)C2=C(C)C(=O)OC23CCC(C)CC3)c1 (centres unmarked),-5.65%
9,C=CCn1c(SCC(=O)c2cccs2)nc2sc(CC)cc2c1=O,-4.31%
10,CCOc1cc2[nH]c(=S)n(CCCN3CCCC3=O)c(=O)c2cc1OCC,-23.5%
11,COc1cccc(CN2CCCC(C(=O)N3CCCCC3)C2)c1OC.O=C(O)C(=O)O (centres unmarked),-26.3%
12,CS(=O)(=O)c1ccc(NC(=O)c2cccc(-n3cnnn3)c2)cc1,12.1%
13,O=C(COC(=O)/C=C/c1ccc(Cl)cc1Cl)Nc1ccc2c(c1)OCCO2,18.5%
14,Cc1ccc(Cn2c(C)cc3c(c2=O)C(c2cccs2)C(C#N)=C(N)O3)cc1 (centres unmarked),15.8%
15,O=C(/C=C/c1ccco1)Nc1cc(Cl)ccc1C(=O)O,-10.3%
16,COc1ccc(NC(=O)CCCN2C(=O)CN(C)C2=O)c(OC)c1,-4.4%
17,CSc1nc(C)cc(C)c1C(N)=O,8.49%
18,CCOC(=O)Cc1csc(NC(=O)Cc2ccc(C)cc2)n1,-18%
19,NC(=O)c1ccc(SCC(=O)OCC(=O)NCC2CCCCC2)c([N+](=O)[O-])c1,-5.21%
20,CCOc1ccccc1N1CCN(C(=O)COc2ccc3c(C)cc(=O)oc3c2)CC1,-6.28%
21,Cc1nccn1CC(O)COC1CCCCC1 (centres unmarked),13%
22,O=C(CCn1nc(-c2ccc(Cl)cc2)ccc1=O)N1CCC2(CC1)OCCO2,-39.8%
23,Cc1cc([N+](=O)[O-])nn1CC(=O)N1CCN(Cc2ccccc2)CC1,-8.96%

row,SMILES,"hERG current change (%, negative = inhibition) at 10uM"
1,COc1ccc(CNC(=O)N2CCN(c3ccc(F)cc3)CC2)cc1Cl,-26.1%
2,Cc1nc(N2CCN(S(=O)(=O)c3ccc(Br)cc3)CC2)c2c(C)c(C)sc2n1,-10.7%
3,COC(C/C=C\C(=O)[C@H](C)OCc1ccccc1)OC,9.66%
4,c1ccc(CCCCNCC2COc3ccccc3O2)cc1 (centres unmarked),-28.5%
5,CCOc1ccc(NC(=O)c2cc([N+](=O)[O-])ccc2N2CCOCC2)cc1,-55.5%
6,Cc1ccc2c(c1)NC(=O)C(CC(=O)NCCN(CC(C)C)CC(C)C)O2 (centres unmarked),-24.7%
7,Cn1ccnc1SCCNC(=O)CCc1nnc(CCc2ccccc2)o1,-10.2%
8,O=C(NCCCN1CCOCC1)c1ccccc1NS(=O)(=O)c1ccc(F)cc1,-41.5%
9,Cc1ccc(Sc2ccc(C(=O)N3CCOCC3)cc2[N+](=O)[O-])cc1,-32.3%
10,O=C(c1ccc(Cl)c(S(=O)(=O)N2CCOCC2)c1)N(Cc1nnc(-c2ccccc2Cl)o1)C1CC1,-58.9%
11,O=C(Nc1ccccc1N1CCCC1)c1ccc(Br)o1,-22.4%
12,CCOc1ccc(CNc2nc3ccccc3n2C)cc1,-31.4%
13,Cn1cnnc1Sc1cc(N2CCN(S(=O)(=O)c3ccccc3)CC2)ccc1[N+](=O)[O-],-60.5%
14,CCOc1ccc(C(=O)N2CCC3(CC2)NCCc2[nH]cnc23)cc1,-70.1%
15,Cc1cc(C)n2nc(C(=O)OCC(=O)N3CC(C)CC(C)C3)nc2n1 (centres unmarked),15.4%
16,Cc1cccn2c(=O)c3cc(C(=O)NCCN4CCOCC4)c(=N)n(CCCN4CCOCC4)c3nc12,15.2%
17,CCCCNC(=S)N(C)/N=C/c1ccccc1F,2.14%
18,CCC(C(=O)NCCN1CCOCC1)n1c2ccccc2c2nc(=O)cc(C)n21 (centres unmarked),23.1%
19,CCOC(=O)c1[nH]nc(-c2c(O)cc(C)cc2O)c1-c1csc(C)n1,11.3%
20,CC1CCc2sc(C(=O)NC3CCCCC3)cc2C1 (centres unmarked),-5.4%
21,CC(Nc1nc(N2CCOCC2)nc2ccccc12)c1ccccc1 (centres unmarked),-73.8%
22,COc1ccc(CCC(=O)Nc2cc(S(=O)(=O)N3CCOCC3)ccc2OC(C)C)cc1,-34.8%
23,COc1cc(OC)c(NC(=O)CN(C)S(=O)(=O)c2ccc(-c3ccc(=O)[nH]n3)s2)cc1Cl,-56.5%

row,SMILES,"hERG current change (%, negative = inhibition) at 10uM"
1,CCN(CC(=O)Nc1c(F)cccc1F)C(=O)c1ccc(S(=O)(=O)NCc2ccco2)cc1,8.72%
2,COc1ccc(CCNC(=O)/C=C/c2ccco2)cc1OC,0.593%
3,COc1cccc(NC(=O)c2cnsn2)c1,3.19%
4,Cc1cc(C)c(NC(=O)Nc2ccccc2)c(C)n1,23.4%
5,CCc1nnc(NC(=O)CSc2nnc(C(C)NC(=O)c3ccccc3F)n2C)s1 (centres unmarked),9.22%
6,COc1ccccc1NC(=O)Nc1cnccn1,-1.51%
7,COc1ccc(/C=N\NC(=O)c2ccccc2F)cc1COc1ccc(F)cc1,27.1%
8,Cn1cc(/C(Cc2ccccc2)=N\O)c2ccccc21,4.78%
9,O=C(CCNC(=O)c1ccc([N+](=O)[O-])cc1)Nc1ccc(N2CCOCC2)cc1N1CCOCC1,-4.63%
10,CN1CCc2c(sc3nc(SCC(=O)NCc4ccco4)n(-c4ccccc4)c(=O)c23)C1,-10.6%
11,Cc1cccc(C)c1-n1c(C)cc(/C=N/NC(=O)c2ccncc2)c1C,-12%
12,CCn1nnnc1NCc1ccc(Cl)cc1,9.44%
13,CC(=O)Nc1ccc(-c2csc(-c3cccnc3)n2)cc1,3.98%
14,COc1cc(CNCc2ccccn2)ccc1OCc1ccc(Cl)cc1Cl.Cl,-58.1%
15,COc1ccc(CN(C)C(=O)c2ccc(NS(=O)(=O)c3ccc(F)cc3)cc2)c(OC)c1OC,-55.6%
16,Fc1ccc(C2c3[nH]c4ccccc4c3CCN2Cc2cccn2-c2ncccn2)cc1 (centres unmarked),-52.2%
17,CC(C)OCCCNC(=O)NC(=O)c1ccc(Cl)cc1,-6.21%
18,O=C(c1ccco1)N1CCN(c2ccc(N3CCCCC3)nn2)CC1,-44.8%
19,Cn1c2ccccc2c2cnn(CC(=O)N3CCCCC3)c(=O)c21,-10.4%
20,CC1(C)C(=O)NCCN1C(=O)CC1C(=O)NCCN1CC(c1ccccc1)c1ccccc1 (centres unmarked),12%
21,Cl.O=C(CSc1nc2ccccc2[nH]1)N1CCN(C(=O)c2ccco2)CC1,-23.4%
22,O=C(CSc1ncn[nH]1)Nc1nc(-c2ccccc2)ns1,-7.44%
23,CC(C)(C)c1ccccc1NC(=O)c1ccc2c(c1)SC1=NS(=O)(=O)CCN12,6.51%
